Measurements published in PubChem BioAssay (EPA / NIEHS).
Results filed as inconclusive are left out. The source made the active and inactive calls. Rule for the calls: active = hit-call score of the fitted dose curve at least 0.9, where 1 is the maximum; inconclusive = response in the unintended direction; inactive = score below 0.9.

Assay: Tanguay_ZF_120hpf_PFIN_legacy: (Legacy) Oregon State University Tanguay Lab 120 Hour Post-fertilization zebrafish Assay for Pectoral Fin Malformation (AID 2283648);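 note: each larva judged yes or no for fin defect by brightfield with dead larvae skipped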
Protocol: Tanguay_ZF_120hpf_legacy is a whole embryo, multiplexed endpoint assay using zebrafish larvae exposed for 120 hours post fertilization on a 96-well plate.Tanguay_ZF_120hpf_PFIN_legacy is one of one assay component(s) measured or calculated from the Tanguay_ZF_120hpf_legacy assay. It is designed to make measurements of zebrafish development as detected with brightfield microscopy of developing zebrafish embryos.Data from the assay component Tanguay_ZF_120hpf_PFIN_legacy was analyzed into 1 assay endpoints. This assay endpoint, Tanguay_ZF_120hpf_PFIN_legacy, was analyzed in the positive analysis fitting direction relative to DMSO as the negative control and baseline of activity. Using a type of morphology reporter, gain-of-signal activity can be used to understand changes in developmentals as they relate to the whole embryo. To generalize the intended target to other relatable targets, this assay endpoint is annotated to the zebrafish development intended target family, where the subfamily is pectoral fin morphogenesis.
Zebrafish husbandry: Tropical 5D wild-type adult zebrafish were housed in at an approximate density of 1000 per 100 gallon tank at the Sinnhuber Aquatic Research Laboratory, Oregon State University, Corvallis, OR. Each tank was kept at standard laboratory conditions of 28C on a 14-h light/10-h dark photoperiod in fish water consisting of reverse osmosis water supplemented with a commercially available salt (Instant Ocean). Spawning funnels were placed into the tanks the night prior, and embryos were collected and staged. To increase bioavailability, the chorion was enzymatically removed using pronase (63.6mg/ml, >/= 3.5U/mg, Sigma-Aldrich: P5147) at 4 hours post fertilization (hpf) using a custom automated dechorionator.Chemical exposures: Six hpf dechorionated embryos were placed 1 embryo per well in a 96-well plate prefilled with 90 ul of EM using automated embryo placement systems (AEPS). Ten microliters of each row of dilution plate 2 was added to 2 exposure plates. The final DMSO concentration used was 0.64% (vol/vol). Thirty-two embryos were also exposed to 5uM trimethyltin chloride (positive control). Plates were sealed to prevent evaporation and foil covered to reduce light exposure and kept in a 28C incubator. Embryos were statically exposed until 120 hpf. At 24 hpf, embryos were assessed for photomotor response using a custom photomotor response analysis tool (PRAT) and for developmental toxicity endpoints (MO24: mortality at 24 hpf, DP: developmental progression, SM: spontaneous movement, and NC: notochord distortion). At 120 hpf, locomotor activity was measured using Viewpoint Zebralab and assessed for 18 endpoints. Zebrafish acquisition and analysis program (ZAAP), a custom program designed to inventory, acquire, and manage zebrafish data, was used to collect developmental endpoints as either present or absent (i.e., binary responses were recorded). If mortality occurred for an embryo (at either 24 or 120 hpf), the non-mortality endpoints were not measured.

Compound | AC50 | outcome
CCOC(=O)CC(SP(=S)(OC)OC)C(=O)OCC (stereo not given) | 34 µM (active) | –
COC(=O)N(OC)c1ccccc1COc1ccn(-c2ccc(Cl)cc2)n1 | – | inactive
CCOC(=O)C(Cl)Cc1cc(-n2nc(C)n(C(F)F)c2=O)c(F)cc1Cl (stereo not given) | 2.19 µM (active) | –
CCON=C(CC)C1=C(O)CC(c2c(C)cc(C)cc2C)CC1=O (stereo not given) | – | inactive
N#CC(CCc1ccc(Cl)cc1)(Cn1cncn1)c1ccccc1 (stereo not given) | – | inactive
OC(c1ccc(Cl)cc1)(c1cncnc1)c1ccccc1Cl (stereo not given) | – | inactive
C=CCC1=C(C)[C@@H](OC(=O)[C@@H]2[C@@H](C=C(C)C)C2(C)C)CC1=O | – | inactive
CO/C=C(/C(=O)OC)c1ccccc1Oc1cc(Oc2ccccc2C#N)ncn1 | – | inactive
CON(C)C(=O)Nc1ccc(Cl)c(Cl)c1 | – | inactive
Cc1ccc(-c2c(Cl)nc(C#N)n2S(=O)(=O)N(C)C)cc1 | – | inactive
Fc1ccc(Oc2ccnc3cc(Cl)cc(Cl)c23)cc1 | – | inactive
C=CCC1=C(C)C(OC(=O)C2C(C=C(C)C)C2(C)C)CC1=O (stereo not given) | – | inactive
CC(C)(C)c1ccc(CSc2cnn(C(C)(C)C)c(=O)c2Cl)cc1 | – | inactive
COP(=S)(OC)Oc1nc(Cl)c(Cl)cc1Cl | – | inactive
Cc1c(F)c(F)c(COC(=O)C2C(/C=C(\Cl)C(F)(F)F)C2(C)C)c(F)c1F (stereo not given) | 3.13 µM (active) | –
CC(Oc1ccc(Cl)cc1Cl)C(=O)O (stereo not given) | – | inactive
CCCCOC(=O)c1ccccc1C(=O)OCCCC | – | inactive
COC(=O)c1ccccc1C(=O)OC | – | inactive
CCCN(CCC)c1c([N+](=O)[O-])cc(S(N)(=O)=O)cc1[N+](=O)[O-] | – | inactive
CCCCC(CC)COC(=O)c1ccccc1C(=O)OCC(CC)CCCC (stereo not given) | – | inactive

Compound | AC50 | outcome
CCCCNC(=O)n1c(NC(=O)OC)nc2ccccc21 | – | inactive
CC1COC(Cn2cncn2)(c2ccc(Oc3ccc(Cl)cc3)cc2Cl)O1 (stereo not given) | 3.69 µM (active) | –
CC(C)Oc1cc(-n2nc(C(C)(C)C)oc2=O)c(Cl)cc1Cl | – | inactive
CNC(=O)ON=CC(C)(C)SC | – | inactive
COC(=O)C=C(C)OP(=O)(OC)OC | – | inactive
Cc1cc(Cl)ccc1OCC(=O)O | – | inactive
CCCCNC(=O)OCC#CI | – | inactive
COc1nc(NC(C)C)nc(NC(C)C)n1 | – | inactive
C#CCOS(=O)OC1CCCCC1Oc1ccc(C(C)(C)C)cc1 (stereo not given) | – | inactive
COc1cnc(OC)n2nc(NS(=O)(=O)c3c(OCC(F)F)cccc3C(F)(F)F)nc12 | – | inactive
CCOP(=S)(OCC)SCn1c(=O)oc2cc(Cl)ccc21 | – | inactive
CCc1nn(C)c(C(=O)NCc2ccc(C(C)(C)C)cc2)c1Cl | – | inactive
N#Cc1nn(-c2c(Cl)cc(C(F)(F)F)cc2Cl)c(N)c1S(=O)C(F)(F)F (stereo not given) | – | inactive
CC(C)C1(C)N=C(c2nc3ccccc3cc2C(=O)O)NC1=O (stereo not given) | – | inactive
COc1ccc(C(c2ccc(OC)cc2)C(Cl)(Cl)Cl)cc1 | – | inactive
Oc1ccccc1-c1ccccc1 | – | inactive
CCNc1nc(Cl)nc(NCC)n1 | – | inactive
O=C(O)c1nc(Cl)ccc1Cl | – | inactive
N#Cc1cc(Br)c(O)c(Br)c1 | – | inactive
CCOc1cc(Oc2ccc(C(F)(F)F)cc2Cl)ccc1[N+](=O)[O-] | – | inactive
